Measurements reported in PubChem BioAssay AID504941 (Broad Institute, 2011).
Out of some 1,200 compounds screened, about 170 (14%) were called active. These entries were drawn from the full list. Potency and affinity values are given separately. A number with no mark means an inactive call. How the calls were made is not given here.

assay: twin-arginine translocation blockade, bacterial reporter – cherry-pick, set 2, plate reader, dose response (AID 504941); conditions: E. coli Tat transport reporter; series mostly up to 38 µM; activity change, negative = inhibition: at the top concentration

Row | Compound | activity change, negative = inhibition [%]
1 | COc1ccc(S(=O)(=O)N2CCC(C(=O)NCc3cccnc3)CC2)cc1OC | 2.11
2 | COc1ccc(NC(=O)Cn2ncc(Cl)c(Cl)c2=O)cc1S(=O)(=O)N1CCOCC1 | 2.91
3 | O=c1[nH]c2ccc(S(=O)(=O)N3CCCCC3)cc2s1 | 17
4 | CN(C)C(=S)Nc1ccc2ccccc2c1 | -3.63
5 | O=C(Cn1cc(C(F)(F)F)ccc1=O)OCC(=O)c1ccc[nH]1 | 11.2
6 | COc1ccc(/C(C)=N/NC(=O)CNC(=O)c2ccncc2)c(OC)c1 | -12.5
7 | Cc1c(Cl)cccc1NC(=O)C1NC(=O)CC1c1ccccc1 (stereo unspecified) | -18
8 | COC(=O)CSc1ccc(C#N)c(SCC(=O)OC)c1 | -25.3
9 | CCC1Oc2nc(SC)nnc2-c2ccccc2N1C(=O)c1ccccc1 (stereo unspecified) | 4.65
10 | CCC(CC)C(=O)Nc1nnc(S(=O)(=O)N2CCCCCC2)s1 | -1.1
11 | CCOC(=O)c1cc(C)sc1NC(=O)C(c1ccccc1)c1ccccc1 | -30.7
12 | CCOc1ccc(NC(=O)CN2C(=O)/C(=C3\SC(=S)N(C4CCS(=O)(=O)C4)C3=O)c3ccccc32)cc1 (stereo unspecified) | 8.88
13 | Cc1cc(C)c(NS(=O)(=O)c2ccc3c(c2)NC(=O)CCS3)c(C)c1 | -14.1
14 | O=C(COC(=O)/C=C/c1ccc(F)cc1)Nc1nnc(-c2ccccc2)o1 | 34.7
15 | Cc1cc(C(=O)CSc2nnc(-c3ccc4c(c3)OCO4)o2)c(C)n1-c1ccc(F)cc1 | 3.43
16 | O=C(Cn1cc([N+](=O)[O-])cn1)N1CCN(c2ccccc2)CC1 | 11.2
17 | COC(=O)C1C(O)C(C)C(O)C(C)(O)/C=C\C=C(/C)C(=O)Nc2c(C)c(OC(C)=O)c3c(c2O)C(=O)C(C)=C2OCOC(=C23)/C(C)=C/C(C)(O)C(O)C(C)C1O (stereo unspecified) | -24.2
18 | COc1ccc(OC)c(S(=O)(=O)N2CCC(C(=O)NC3CC3)CC2)c1 | 19.3
19 | COc1ccc(S(=O)(=O)N2CCC(C(=O)N3CCN(C)CC3)CC2)cc1Cl | -4.18
20 | CCOc1ccc(NC(=O)CNC(=O)Cc2ccccc2)cc1 | 4.14
21 | COC(=O)c1ccc(CNC(=O)C2CCC(=O)N(Cc3ccccn3)C2)cc1 (stereo unspecified) | -28.2
22 | CNC1=CC(=O)CC(c2ccccc2)C1 (stereo unspecified) | 12.6

Row | Compound | activity change, negative = inhibition [%]
23 | CCCCCn1c(CNC(=O)c2cccs2)nc2ccccc21 | -1.52
24 | O=C(Nc1c2c(nn1-c1ccccc1)CS(=O)(=O)C2)c1cccs1 | -5.38
25 | Cc1cccnc1NC(=O)c1cccc(S(=O)(=O)N2CCCc3ccccc32)c1 | -14
26 | O=C(COC(=O)c1cccc(S(=O)(=O)N2CCc3ccccc32)c1)Nc1ncc(C(F)(F)F)cc1Cl | 14.6
27 | Cc1nc(NC(=O)/C=C/c2ccccc2)sc1C(=O)N(C)C | 0.771
28 | CC(NC(=O)CSc1nc2sc3c(c2c(=O)n1-c1ccccc1)CCCC3)c1ccccc1 (stereo unspecified) | 6.92
29 | CCn1c(C)cc(/C=C2/NC(=O)N(Cc3ccccc3F)C2=O)c1C | 10.6
30 | O=C(COc1ccc2c3c(c(=O)oc2c1)CCCC3)NCCCn1ccnc1 | 16.2
31 | O=C(COc1ccc2c3c(c(=O)oc2c1)CCCC3)NCC(O)c1ccccc1 (stereo unspecified) | 4.93
32 | c1ccc(-n2c(SCC3CCCCO3)nnc2-c2cccs2)cc1 (stereo unspecified) | -12.4
33 | Cc1noc(C)c1COc1ccccc1C(=O)NC1CCC(C)CC1 (stereo unspecified) | -7.29
34 | CCN(CC)CC(=O)N(CC(=O)Nc1c(C)cc(C)cc1C)C1CCCCC1 | -9.21
35 | O=[N+]([O-])c1ccc(O)c(/C=N/Nc2nc3ccccc3[nH]2)c1 | -11.5
36 | O=c1oc(-c2ccccc2)nc2sc3c(c12)CCCC3 | -12.9
37 | O=C(O)CCCc1nc(-c2ccc(Cl)cc2)no1 | -8.66
38 | COc1ccc(OCc2nnc(SCC(=O)N3C(C)CCCC3C)o2)cc1 (stereo unspecified) | 13.9
39 | c1ccc(C2NCCc3ccccc32)cc1 (stereo unspecified) | 39.2
40 | Nc1nnc(-c2cn(-c3ccccc3)nc2-c2ccc(Cl)cc2)o1 | -4.94
41 | O=C(COC(=O)C12CC3CC(CC(Br)(C3)C1)C2)Nc1cccnc1Cl | 7.63
42 | CSc1ncccc1C(=O)OCC(=O)N(C)c1c(N)n(Cc2ccccc2)c(=O)[nH]c1=O | 33.1
43 | O=C(OCC(=O)N1CCCC1=O)c1cccc(S(=O)(=O)N2CCOCC2)c1 | 17
44 | COc1ccc(NC(=O)CC2(CC(=O)O)CCCC2)cn1 | 1.15

Row | Compound | activity change, negative = inhibition [%]
45 | O=C(Nc1nc2c(s1)CCCC2)c1cccc(S(=O)(=O)N2CCCc3ccccc32)c1 | -28
46 | CN(C(=O)c1cc2sccc2n1C)C1CCCCC1 | -5.46
47 | O=C(CCSc1ccccc1)NCC1CCCO1 (stereo unspecified) | -12.9
48 | O=C(C1CCCO1)N1CCN(c2c3c(nc4cc(-c5ccc(F)cc5)nn24)CCC3)CC1 (stereo unspecified) | 6.78
49 | CCOc1ccc(Br)cc1CNCCN1CCOCC1 | 8.37
50 | O=C(c1ccc2nc[nH]c2c1)N1CCN(c2ncc(C(F)(F)F)cc2Cl)CC1 | -6.11
51 | CN(C)S(=O)(=O)c1cccc(NC(=O)C2CCN(S(=O)(=O)c3cccs3)CC2)c1 | -4.43
52 | Cn1c(SCC(=O)NCc2cccs2)nnc1-c1ccc(S(=O)(=O)N2CCCC2)cc1 | 4.13
53 | O=C(Cn1cc2c(n1)CCCCC2)N1CCc2ccccc2C1 | -0.285
54 | CC(/C=N/NC(=O)c1n[nH]c2c1CCC2)=C\c1ccccc1 | -7.52
55 | CCC(CO)NC(=O)c1cccc(S(=O)(=O)N2c3ccccc3CC2C)c1 (stereo unspecified) | -5.23
56 | CC(C)S(=O)(=O)C1=NSC2=NC(=O)/C(=C\c3ccc(-c4cccc(C(=O)O)c4)o3)C(=N)N21 | -12.2
57 | O=C(Nc1cc(N2CCOCC2)ncn1)c1ccccc1 | 13.4
58 | O=C(O)c1ccc(NC2=C(N3CCOCC3)C(=O)c3ccccc3C2=O)cc1 | 0.607
59 | O=C(COC(=O)Cn1cnc2ccccc2c1=O)NCC12CC3CC(CC(C3)C1)C2 | 4.59
60 | CC(=O)NC1=NN(C(C)=O)C2(S1)C(=O)N(C(C)C)c1ccc(C)cc12 (stereo unspecified) | 5.85
61 | Cc1cc(-c2c(C)[nH]n(-c3ccc(Cl)cc3)c2=O)n(-c2ccc(Cl)cc2)n1 | 13.9
62 | COC(=O)COc1cc2ccccc2cc1C(=O)Nc1ccccc1 | 20.3
63 | O=[N+]([O-])c1cccc(COc2cccc(CN3CCCCC3)c2)c1 | 2.01
64 | CS(=O)(=O)N1CCN(C(=O)c2cccnc2)CC1 | -7.67
65 | CC1(C)CC(=O)C=C(NCCN2CCN(C(=O)Nc3ccccc3)CC2)C1 | 0.237
66 | CC(C)(C)NC(=O)C[C@H]1C[C@H](C(=O)N2CCOCC2)[C@@]2(CCC3CCCC3)c3[nH]c4cc(-c5ccco5)ccc4c3CCN2C1=O | 18.4
